15 compounds from PubChem BioAssay (NCATS) can be followed below.

Values joined by “and” are separate entries in the source; they are usually repeats but may differ in a detail not shown here. Equal values may be shown once. Records with an inconclusive call do not appear. Active and inactive are the calls of the source. Unless noted, calls come from the whole dose curve; as a rule, active = well fitted curve in the direction sought with a large enough effect; inconclusive = small, poorly fitted or top-dose-only effect, or another doubt; inactive = no such curve, though single readings can be large; an effect the other way counts as inactive or inconclusive.

The target of assay [1] is Alpha-galactosidase A (Homo sapiens) (UniProt P06280). The assay is described as follows: Counterscreen for Glucocerebrosidase Inhibitors: qHTS Assay for Human alpha-Galactosidase at pH 4.5 (AID 992). Note: 0% is about no effect. The method, boiled down: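 Each compound is preincubated briefly with 2 nM enzyme before substrate addition (80 uM); plates then sit 20 min at ambient temperature, are quenched with 1M NaOH/1M glycine, and read fluorometrically.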
Chain of Alpha-galactosidase A (Homo sapiens) (P06280 whole entry, looked up): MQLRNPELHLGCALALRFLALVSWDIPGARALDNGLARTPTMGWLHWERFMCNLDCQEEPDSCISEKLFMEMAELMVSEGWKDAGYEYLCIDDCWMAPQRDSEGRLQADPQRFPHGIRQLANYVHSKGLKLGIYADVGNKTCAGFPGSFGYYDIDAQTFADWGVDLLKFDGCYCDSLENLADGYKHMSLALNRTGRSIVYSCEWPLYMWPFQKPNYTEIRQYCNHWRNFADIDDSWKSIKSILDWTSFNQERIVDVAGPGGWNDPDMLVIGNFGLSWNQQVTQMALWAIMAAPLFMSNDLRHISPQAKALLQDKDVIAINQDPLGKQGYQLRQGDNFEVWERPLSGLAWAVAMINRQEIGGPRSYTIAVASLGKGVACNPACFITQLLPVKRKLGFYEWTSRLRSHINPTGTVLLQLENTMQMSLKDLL

The target in assay [2] is Alpha-galactosidase (Coffea arabica) (UniProt Q42656). The experiment in a line: Counterscreen for Glucocerebrosidase Inhibitors: qHTS Assay for Coffee Bean alpha-Galactosidase at pH 5.9 (AID 998).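 Note: plate controls were uninhibited enzyme for no effect and no-enzyme basal signal for full effect.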 Summed up:
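Enzyme 2 nM + cpd (0.7 nM–77 uM titration) + 4-MU-alpha-Gal 80 uM, pH 5.9 citrate/Tween-20, RT 20 min, NaOH/glycine stop pH 10, fluor 365/440. Normalized to no-enzyme and full-activity controls; Hill-fit AC50.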
On the technique in general: The purpose of a counterscreen is to sort out artefacts and off-target activity.

Assay [3] can be described thus: Validation of Assay for Modulators of Lamin A Splicing (AID 1459; active = well fitted curve in the direction sought with a large enough effect in the signal ratio; the % refers to the signal ratio;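 note: cells exposed to compound for two days before reading; 0% is about no effect; ratio rise marks activators and ratio drop marks inhibitors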). The method, boiled down:
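S3 HeLa cells stably expressing a lamin A-EGFP splicing minigene and DsRed2 were seeded at 600 cells/well in Opti-MEM with 2% FBS, pin-dosed, and incubated 48 hrs at 37 °C, 5% CO2. Laser-scanning cytometry (488 nm) gave GFP/RFP total intensity ratio.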

A short description of assay [4]: qHTS Assay for Lipid Storage Modulators (AID 1519; calls by dose curve; for activity change, negative = inhibition: % is set by controls: 0 for no effect and ±100 for the full control effect). The conditions noted are these: Drosophila S3 cells, BODIPY lipid droplet/cell ratio, laser cytometry, cells loaded with oleic acid; for activity change, negative = inhibition: at 57.5 µM (top of the series). The method, boiled down:
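Cells seeded at 5,000 per well were treated with compounds over a concentration series and loaded with oleic acid (400 uM, as added). Lipid droplet fluorescence (488 nm excitation, 500-530 nm channel) was read by laser-scanning cytometry and normalized to 20 uM Triacsin C.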
(In general: Quantitative high-throughput screening tests each substance at several concentrations.)

Assay [5] deals with alpha-glucosidase (Oryza sativa, rice) (UniProt Q653V4). The assay is described as follows: Counterscreen for Glucocerebrosidase Inhibitors: qHTS Assay for Rice alpha-Glucosidase at pH 5.0 (AID 997).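 Note: 0% = full activity with enzyme and -100% = basal without enzyme.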 The method, boiled down: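 Endpoint fluorogenic assay at pH 5.0: compounds (0.7 nM to 77 uM) titrated against 4 nM rice enzyme and 400 uM 4-MU-alpha-glucoside for 20 min at room temperature; NaOH/glycine stop, read ex 365/em 440 nm, Hill-fitted AC50.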

Where [6] appears, read: measured here: cell count channel max response.
Setting [7] is: measured here: lipid channel max response.

Chain of Alpha-galactosidase (Coffea arabica) (Q42656 whole entry, looked up): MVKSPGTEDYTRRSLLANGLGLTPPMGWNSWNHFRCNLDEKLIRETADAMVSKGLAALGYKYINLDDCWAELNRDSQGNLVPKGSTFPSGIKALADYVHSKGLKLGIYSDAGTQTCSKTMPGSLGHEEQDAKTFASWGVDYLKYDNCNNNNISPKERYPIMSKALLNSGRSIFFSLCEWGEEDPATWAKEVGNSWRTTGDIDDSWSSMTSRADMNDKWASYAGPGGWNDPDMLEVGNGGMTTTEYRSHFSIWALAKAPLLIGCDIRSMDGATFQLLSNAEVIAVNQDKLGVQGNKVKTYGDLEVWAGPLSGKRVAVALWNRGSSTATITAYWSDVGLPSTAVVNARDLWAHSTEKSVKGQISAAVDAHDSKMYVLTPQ

For the compound `CN(N=O)c1ccc(O)c(O)c1`, the call in assay [1], in assay [2] and in assay [3] was inactive. Also, in assay [4], the activity change, negative = inhibition is -1.9% (inactive). Further, the max response is -25.4% in assay [4] (setting [6]) and -24.9% in assay [4] (setting [7]).
In the case of `O=c1c2ccccc2[se]n1-c1ccccc1`, the call in assay [1] and in assay [3] was inactive.
Consider `COc1ccc2[nH]c3c(c2c1)CCNC3`, for which the call in assay [1], in assay [2] and in assay [3] was inactive. Moreover, in assay [4], the activity change, negative = inhibition was -0.655% (inactive). In addition, the max response is -42.9% in assay [4] (setting [6]) and -46.2% in assay [4] (setting [7]).
For `O=P(O)(O)C(Cl)(Cl)P(=O)(O)O`, the compound was classed as inactive in assay [1], in assay [5], in assay [2] and in assay [3].
Regarding `C[N+](C)(C)CC#CCN1CCCC1=O`, the call in assay [1], in assay [5], in assay [2] and in assay [3] was inactive.
Consider `COc1ccc2[nH]cc(CCN)c2c1`, for which the call in assay [1], in assay [5], in assay [2] and in assay [3] was inactive.
Regarding `c1ccc2c(N3CCNCC3)cccc2c1`, the call in assay [1], in assay [2] and in assay [3] was inactive. The activity change, negative = inhibition in assay [4] was -1.92% (inactive). Further, the max response worked out at 39.8% in assay [4] (setting [6]) and 34.6% in assay [4] (setting [7]).
In the case of `CCCN(CCC)[C@@H]1CCc2cccc(O)c2C1`, the compound was classed as inactive in assay [1], in assay [2] and in assay [3]. Moreover, the activity change, negative = inhibition in assay [4] was -3.59% (inactive) and 3.17% (inactive) and -3.25% (inactive). In addition, the max response was 0.992% and 13.8% and 35% in assay [4] (setting [6]); -2.21% and 19.9% and 27.7% in assay [4] (setting [7]).
As to `C=CCN1CC[C@]23c4c5ccc(O)c4O[C@H]2/C(=N/NC(=O)c2ccccc2)CC[C@@]3(O)[C@H]1C5`, the call in assay [3] was inactive. Moreover, the activity change, negative = inhibition in assay [4] was -1.45% (inactive). For the same compound, the max response in assay [4] (setting [6]) was -18.8%; in assay [4] (setting [7]), -20.5%.
As for `CCCN1CC[C@@H]2c3cc(O)ccc3CC[C@@H]21`, the result in assay [3] was inactive. For the same compound, the activity change, negative = inhibition in assay [4] was 1.73% (inactive). Moreover, the figures for the max response in assay [4] (setting [6]) and in assay [4] (setting [7]) were 47.3% and 49.1%, respectively.
For the compound `CN1CCC(c2c[nH]c3ccc(O)cc23)CC1`, the result in assay [1], in assay [2] and in assay [3] was inactive. Also, in assay [4], the activity change, negative = inhibition was 2.83% (inactive) and 0.677% (inactive). Further, the max response in assay [4] (setting [6]) is 19.5% and 47.8%; in assay [4] (setting [7]), 24% and 52.3%.
For `CCCn1c(C)c(C(=O)c2ccc3ccccc3c2)c2ccccc21`, the outcome in assay [1], in assay [2] and in assay [3] was inactive. Besides, the activity change, negative = inhibition in assay [4] was -0.784% (inactive). Besides, the max response is 17.8% in assay [4] (setting [6]) and 16.6% in assay [4] (setting [7]).
`NC(=O)c1cc(N2CC2)c([N+](=O)[O-])cc1[N+](=O)[O-]`: the compound was called inactive in assay [1], in assay [5], in assay [2] and in assay [3].
For the compound `OCc1cnc[nH]1`, the outcome in assay [1], in assay [2] and in assay [3] was inactive. In addition, the activity change, negative = inhibition in assay [4] is 1.18% (inactive). For the same compound, the max response turned out to be 7.21% in assay [4] (setting [6]) and 9.78% in assay [4] (setting [7]).
For the compound `CCCN(CCC)C1Cc2cc(OC)c(OC)cc2C1`, the outcome in assay [1], in assay [2] and in assay [3] was inactive. For the same compound, the activity change, negative = inhibition in assay [4] was -0.96% (inactive). The max response is -27.4% in assay [4] (setting [6]) and -31.4% in assay [4] (setting [7]).
